Screens: PubChem, National Center for Advancing Translational Sciences (NCATS)
Cycloheximide cs = affects cycloheximide protein synthesis inhibition readout, counter-screen. hit rate 12% among 300,000. max response, %. cell reporter, cycloheximide protein synthesis inhibition counterscreen; in the data active means max response mostly above about 13%, no sharp cut-off; inactive means mostly below about 14%; further: read at 38.3 µM for the half of the compounds with a filed dose; 0% is about no effect
Pf growth 48h = P. falciparum growth inhibition at 48 hours (one generation). P. falciparum luciferase growth in erythrocytes, 48 h. Potency, µM (doses to about 28.7 µM), for inactives: at the highest dose activity change, negative = inhibition, hits mostly inhibitors. hit rate 5.9% among 310,000. AID 504832; further: potency means the concentration at half of the fitted maximal effect; on the % scale 0 is the no-effect control and ±100 the full control effect
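Compounds are pin-transferred into medium, infected erythrocytes (2% hematocrit, 0.1% parasitemia final) are added, and plates sit one parasite generation at 37 C in 5% CO2. Detection reagent is then added and luminescence measured.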
Pf growth 96h = P. falciparum growth inhibition at 96 hour, primary screen for plastid delayed-death inhibitors. P. falciparum luciferase reporter growth, 96 h. Potency, µM (doses to about 28.7 µM), for inactives: top-dose activity change, negative = inhibition, usual class: inhibitors. hit rate 6.9% among 320,000; further: potency means the concentration at half of the fitted maximal effect; on the % scale 0 is the no-effect control and ±100 the full control effect
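Parasite growth measured via integrated firefly luciferase reporter in P. falciparum. Infected erythrocytes at 2% hematocrit, 0.05% parasitemia final were treated 96 hours at 37 C under 5% CO2, and luminescence was read.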
Shiga toxin inh = blocks Shiga toxin action in Vero cells; inhibition, % at 38.7 µM; Vero cells, Shiga toxin protein synthesis inhibition reporter; hit rate 9.2% among 290,000; in the data active means inhibition mostly above about 28%, no sharp cut-off; inactive means mostly below about 43%; further: 0% is about no effect
Starred values were filed as active, the others as inactive; ! = not active in a repeat; [ ] = remark or other dose. Hits are enriched below; roughly 21% of the tested compounds scored in any of these assays. Unless noted, the call rests on the fitted dose curve; in most records, active means well fitted inhibition curve with a large enough effect; inconclusive means small, poorly fitted or top-dose-only effect, or another doubt; inactive means no such curve, though single readings can be large or run the other way.

`CCCCNC(=O)c1c(N)n(/N=C/c2ccccn2)c2nc3ccccc3nc12` gave Cycloheximide cs 14, Pf growth 48h 25%, Pf growth 96h 1.5µM* and Shiga toxin inh 9.
`CC1CCN(S(=O)(=O)c2cc([N+](=O)[O-])ccc2Cl)CC1` gave Cycloheximide cs 4, Pf growth 48h -14%, Pf growth 96h -5% and Shiga toxin inh 5.
`CCCCCn1c(=O)c(C(=O)Nc2ccccc2N)c(O)c2ccccc21` gave Cycloheximide cs -2, Pf growth 48h 4.1µM* and Pf growth 96h 334%.
`C#Cc1ccc([C@@H]2C=C(C(=O)OCC=C)O[C@H](OCC)[C@H]2CCCO)cc1` gave Cycloheximide cs -1, Pf growth 48h inconclusive, Pf growth 96h 2.3µM* and Shiga toxin inh -10.
For Cc1ccc(N2CC(C(=O)OCc3ccc([N+](=O)[O-])cc3)CC2=O)cc1 (stereo not given) the results were Cycloheximide cs 5, Pf growth 96h 0% and Shiga toxin inh 6.
For Nc1c(C(=O)NC2CCCCC2)c2nc3ccccc3nc2n1/N=C/c1ccco1 the results were Cycloheximide cs -4, Pf growth 48h 15%, Pf growth 96h 9.3µM* and Shiga toxin inh -11.
`CCCCOC(=O)Nc1nc(CC(=O)OCC)cs1` gave Cycloheximide cs 15*, Pf growth 48h 13% and Shiga toxin inh 30.
CSCC[C@H](NC(=O)C1CCN(S(=O)(=O)c2ccccc2)CC1)C(=O)NC1CC1 was read as Cycloheximide cs 2, Pf growth 48h 12%, Pf growth 96h 28% and Shiga toxin inh 1.
For CCOc1ccc(C(=O)/C=C/c2ccc(SC)cc2)cc1 the results were Cycloheximide cs 19, Pf growth 48h -8%, Pf growth 96h inconclusive and Shiga toxin inh 2.
O=[N+]([O-])c1cccc2c([As](=O)(O)O)cccc12 was read as Cycloheximide cs -1, Pf growth 48h 0.74µM*, Pf growth 96h 0.47µM* and Shiga toxin inh -6.
Screening CCCCCCn1c(=O)c(C(=O)Nc2cnccn2)c(O)c2ccccc21 returned Cycloheximide cs 0, Pf growth 48h 2.6µM*, Pf growth 96h inconclusive and Shiga toxin inh -9.
Cc1nc(C)c(-c2csc(Nc3ccc(C(=O)O)c(O)c3)n2)s1 was read as Cycloheximide cs 6, Pf growth 48h -14%, Pf growth 96h inconclusive and Shiga toxin inh -5.
`CC(Oc1ccccc1)C(=O)N1CCCc2ccccc21` (stereo not given) gave Cycloheximide cs 0, Pf growth 48h 11% and Shiga toxin inh 11.
CC(C)Cn1c(N)c(C(=O)NCCN2CCOCC2)c2nc3ccccc3nc21 was read as Cycloheximide cs -2, Pf growth 48h 3.7µM*, Pf growth 96h 18% and Shiga toxin inh -1.
For Cn1c(N)c(C(=O)COC(=O)Cc2ccc(Cl)cc2)c(=O)n(C)c1=O the results were Pf growth 48h inconclusive and Pf growth 96h -15%.
`COc1ccc2nc3sc(C(=O)NCCN4CCc5ccccc5C4)cc3cc2c1` gave Cycloheximide cs 43*, Pf growth 48h 9.3µM*, Pf growth 96h inconclusive and Shiga toxin inh 53*.
`CC(=O)c1ccc(NC(=O)CCc2c(C)nn(-c3ccc(N4CCOCC4)nn3)c2C)cc1` gave Cycloheximide cs 44*, Pf growth 48h 34%, Pf growth 96h 5% and Shiga toxin inh 40*.
CCCc1cc(-c2n[nH]c(C)c2-c2ccc(C(=O)OCC)o2)c(O)cc1O was read as Cycloheximide cs -4, Pf growth 48h inconclusive, Pf growth 96h 13% and Shiga toxin inh -6.
Screening C#CCCOC(=O)Nc1ccccc1 returned Cycloheximide cs active, Pf growth 48h 3%, Pf growth 96h inconclusive and Shiga toxin inh 22.
CCCCn1c(N)c(N(CCOC)C(=O)C(C)Oc2ccc(Cl)cc2)c(=O)[nH]c1=O (stereo not given) was read as Pf growth 48h inconclusive and Pf growth 96h -25%.
`Cc1noc(NS(=O)(=O)c2ccc(NC(=O)/C=C/c3ccc(C(C)C)cc3)cc2)c1C` gave Cycloheximide cs -2, Pf growth 48h 33%, Pf growth 96h 10µM* and Shiga toxin inh 16.
O=C(COC(=O)c1cc(S(=O)(=O)N2CCCCC2)ccc1N1CCOCC1)c1ccc(Cl)cc1 was read as Pf growth 48h 12µM* and Pf growth 96h 13µM*.
`COc1ccc2[nH]c(C)c(CCN(Cc3cccs3)C(=S)Nc3ccc(F)cc3)c2c1` gave Cycloheximide cs -1, Pf growth 48h 1.7µM*, Pf growth 96h 2.3µM* and Shiga toxin inh 10.
`Cc1ccc(C(=O)NC2CC(C)(C)NC(C)(C)C2)cc1S(=O)(=O)N1CCCCC1` gave Pf growth 48h inconclusive and Pf growth 96h -18%.
CC(=O)O[C@H]1C(=O)[C@@]2(C)[C@H]([C@H](OC(=O)c3ccccc3)[C@]3(O)C[C@H](OC(=O)[C@H](O)[C@@H](NC(=O)c4ccccc4)c4ccccc4)C(C)=C1C3(C)C)[C@]1(OC(C)=O)CO[C@@H]1C[C@@H]2O was read as Pf growth 48h 0.074µM* and Pf growth 96h 0.059µM*.
`Cc1ccc(NC(=O)c2ccc(Cn3cc([N+](=O)[O-])cn3)cc2)c(C)c1` gave Cycloheximide cs 8, Pf growth 48h -26%, Pf growth 96h -25% and Shiga toxin inh -9.
Screening CCN(CC)CCn1c(=N)n(CCO)c2ccccc21 returned Cycloheximide cs -3, Pf growth 48h -10%, Pf growth 96h inconclusive and Shiga toxin inh 10.
COc1ccc(C)cc1S(=O)(=O)N(C)CC(=O)NCc1ccccn1 was read as Cycloheximide cs -1, Pf growth 48h -4%, Pf growth 96h inconclusive and Shiga toxin inh 6.
For COc1cccc(NC(=S)/C(=C(\[O-])c2ccc(OC(F)F)cc2)[n+]2ccccc2)c1 the results were Cycloheximide cs 20, Pf growth 48h inactive, Pf growth 96h inconclusive and Shiga toxin inh 24.
COc1ccc(S(=O)(=O)N2CCC(C(=O)NCC3CCCO3)CC2)cc1C (stereo not given) was read as Cycloheximide cs -2, Pf growth 48h 13%, Pf growth 96h 33% and Shiga toxin inh -5.
Screening Cc1ccc(C(OCC(C)(C)C[N+](C)(C)C)c2ccccc2)cc1 (stereo not given) returned Cycloheximide cs 0, Pf growth 48h 1.3µM*, Pf growth 96h inconclusive and Shiga toxin inh 14.
`CCOc1ccc(S(=O)(=O)N2CCC(C(=O)Nc3cc(S(C)(=O)=O)ccc3Cl)CC2)cc1` gave Pf growth 48h 10µM* and Pf growth 96h inconclusive.
Screening COc1ccc(NC(=O)Nc2ccon2)c(OC)c1 returned Cycloheximide cs 7, Pf growth 48h 37%, Pf growth 96h -2% and Shiga toxin inh 26.
`COCCOC(=O)c1c(N)n(CCCN2CCOCC2)c2nc3ccccc3nc12` gave Cycloheximide cs 2, Pf growth 48h inconclusive, Pf growth 96h 0% and Shiga toxin inh 10.
For Cc1ccccc1-n1c(SCc2csc(Nc3ccccc3)n2)nnc1-c1cccnc1 the results were Cycloheximide cs -5, Pf growth 48h inconclusive, Pf growth 96h 9.3µM* and Shiga toxin inh -9.
`COc1ccc(N2C(=O)NC(=O)C2=O)cc1` gave Cycloheximide cs 40*, Pf growth 48h 1%, Pf growth 96h 9% and Shiga toxin inh 4.
Cc1csc(Sc2nc3c(c(=O)[nH]c(=O)n3C)n2CCCc2ccccc2)n1 was read as Cycloheximide cs 2, Pf growth 48h inconclusive, Pf growth 96h inconclusive and Shiga toxin inh -10.
`Cc1cccc(NS(=O)(=O)c2c(C)[nH]c(C)c2C(=O)N2CCCC2)c1` gave Cycloheximide cs 8, Pf growth 48h 21%, Pf growth 96h inconclusive and Shiga toxin inh 10.
`COc1ccc(C(=O)NCCc2c[nH]c3ccccc23)cc1S(=O)(=O)N1CCOCC1` gave Cycloheximide cs -5, Pf growth 48h inconclusive, Pf growth 96h 37% and Shiga toxin inh -13.
